This is an account of results in PubChem BioAssay (EPA / NIEHS).

SMILES strings stand for the structures. Results filed as inconclusive are left out. A structure can be active in one record and inactive in another. Calls of active or inactive are those of the source. Rule for the calls, unless noted: active = hit-call score of the fitted dose curve at least 0.9, where 1 is the maximum; inconclusive = response in the unintended direction; inactive = score below 0.9.

Assay [1] addresses Estrogen receptor beta (Homo sapiens) (UniProt Q92731). Put plainly: OT_ER_ERbERb_1440: Odyssey Thera (OT) 24-hour HEK293T Protein-Complementation Assay for Estrogen Receptor-beta/-beta Homodimer (AID 2283380).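 Note: fluorescence gain from ER beta LBD homodimer complementation read by laser scanning cytometry; scored as signal increase over DMSO baseline for both agonists and antagonists.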 A digest of the protocol:
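HEK293T cells stably expressing human ER-beta LBD (aa 310-547) PCA homodimer pair, dosed 24 h; formaldehyde-fixed, Draq5-stained. Readout: increase in nuclear (agonist) or nuclear plus cytoplasmic (antagonist) fluorescence intensity versus DMSO, gain-of-signal fitting.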

Assay [2] has as its target Estrogen receptor (Homo sapiens) (UniProt P03372). Briefly: OT_ERa_GFPERaERE_0480: Odyssey Thera (OT) 8-hour HeLa Transcription Induction Assay for Estrogen Receptor (AID 2283381; active = hit-call score of the fitted dose curve at least 0.9, where 1 is the maximum; inactive = score below 0.9). A digest of the protocol:
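HeLa cells expressing GFP reporter under estrogen response element, imaged 8 h after dosing. GFP induction quantified by high-content fluorescence microscopy image analysis; gain of signal fitted versus DMSO.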

Assay [3] has the same target. Briefly: OT_ERa_GFPERaERE_0120: Odyssey Thera (OT) 2-hour HeLa Transcription Induction Assay for Estrogen Receptor (AID 2283382). A digest of the protocol: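 HeLa cells were dosed for 2 h, then GFP reporter induction was quantified by fluorescence microscopy with high-content image analysis. Gain of signal fitted against DMSO baseline.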
For assay [4], the target named is Bile acid receptor (Homo sapiens) (UniProt Q96RI1). Briefly: OT_FXR_FXRSRC1_0480: Odyssey Thera (OT) 8-hour HEK293T Protein-Complementation Assay for Farnesoid X receptor/SRC-1 Co-activator (AID 2283383). A digest of the protocol:
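HEK293T protein-fragment complementation assay: FXR and SRC-1 coactivator are fused to reporter fragments, and their interaction restores a fluorescent reporter. Readout was taken 8 h after dosing, with gain of signal fit relative to DMSO.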

The target is the same in assay [5]. Put plainly: OT_FXR_FXRSRC1_1440: Odyssey Thera (OT) 24-hour HEK293T Protein-Complementation Assay for Farnesoid X receptor/SRC-1 Co-activator (AID 2283384). A digest of the protocol:
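HEK293T cells, 24 h after chemical dosing. FXR–SRC-1 coactivator interaction read as fluorescence from protein-fragment complementation of a split reporter. Gain of signal fitted against DMSO baseline.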

Assay [6] concerns the target Retinoic acid receptor RXR-alpha (Homo sapiens) (UniProt P19793). Put plainly: OT_NURR1_NURR1RXRa_1440: Odyssey Thera (OT) 24-hour HEK293T Protein Complementation Assay for Nurr1/retinoid X receptor (RXR) (AID 2283386). A digest of the protocol:
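HEK293T protein-fragment complementation of Nurr1 and RXRα fused to reporter fragments; compounds 24 h. Fluorescence gain from reconstituted reporter fitted versus DMSO.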

Assay [7] concerns the target Peroxisome proliferator-activated receptor gamma (Homo sapiens) (UniProt P37231). Briefly: OT_PPARg_PPARgSRC1_0480: Odyssey Thera (OT) 8-hour Protein-Complementation Assay for Peroxisome Proliferator-activated Receptor Gamma / SRC-1 Co-activator (AID 2283387).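 Note: nuclear to cytoplasmic split Venus YFP fluorescence ratio reporting PPARg SRC-1 interaction.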 The essentials:
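Protein-fragment complementation in HEK293T: Venus YFP halves (residues 1-158, 159-239, mutated to IFP1/IFP2) fused to PPARg/SRC-1. 8 h exposure; N/C ratio at 488 nm; DMSO negative control.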

Assay [8] has the same target. Put plainly: OT_PPARg_PPARgSRC1_1440: Odyssey Thera (OT) 24-hour Protein-Complementation Assay for Peroxisome Proliferator-activated Receptor Gamma/ SRC-1 Co-activator (AID 2283388).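 Note: nuclear to cytoplasmic ratio of reconstituted Venus YFP fluorescence in fixed imaged cells.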 A digest of the protocol:
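Readout is the 488 nm N/C fluorescence ratio from fixed, Draq5-stained HEK293T cells after 24 h compound exposure. Cells carried transiently transfected PPARg and SRC-1 fused to Venus fragments, transfected 48 h before treatment.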

For assay [9], the target named is Retinoic acid receptor RXR-alpha (Homo sapiens) (UniProt P19793). Put plainly: OT_NURR1_NURR1RXRa_0480: Odyssey Thera (OT) 8-hour HEK293T Protein Complementation Assay for Nurr1/retinoid X receptor (RXR) (AID 2283385). The essentials:
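HEK293T cells expressing Nurr1 and RXRα fused to reporter fragments (protein-fragment complementation); fluorescence measured 8 h after dosing. Gain of signal fitted relative to DMSO.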

For assay [10], the target named is Agonist Androgen Response Element (ARE), AR (gene 367) (UniProt P10275). Put plainly: OT_AR_ARELUC_AG_1440: Odyssey Thera (OT) 24-hour CHO-K1 Luciferase Assay for Agonist Androgen Response Element (ARE) (AID 2283379). A digest of the protocol: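 Seed CHO-K1 cells; dose compounds for 24 h; add D-luciferin plus ATP in PBS; read luminescence. Signal increase relative to vehicle defines agonist activity, with at least 3 replicate wells per sample.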
Sequence of Agonist Androgen Response Element (ARE), AR (gene 367) (P10275 whole entry, looked up): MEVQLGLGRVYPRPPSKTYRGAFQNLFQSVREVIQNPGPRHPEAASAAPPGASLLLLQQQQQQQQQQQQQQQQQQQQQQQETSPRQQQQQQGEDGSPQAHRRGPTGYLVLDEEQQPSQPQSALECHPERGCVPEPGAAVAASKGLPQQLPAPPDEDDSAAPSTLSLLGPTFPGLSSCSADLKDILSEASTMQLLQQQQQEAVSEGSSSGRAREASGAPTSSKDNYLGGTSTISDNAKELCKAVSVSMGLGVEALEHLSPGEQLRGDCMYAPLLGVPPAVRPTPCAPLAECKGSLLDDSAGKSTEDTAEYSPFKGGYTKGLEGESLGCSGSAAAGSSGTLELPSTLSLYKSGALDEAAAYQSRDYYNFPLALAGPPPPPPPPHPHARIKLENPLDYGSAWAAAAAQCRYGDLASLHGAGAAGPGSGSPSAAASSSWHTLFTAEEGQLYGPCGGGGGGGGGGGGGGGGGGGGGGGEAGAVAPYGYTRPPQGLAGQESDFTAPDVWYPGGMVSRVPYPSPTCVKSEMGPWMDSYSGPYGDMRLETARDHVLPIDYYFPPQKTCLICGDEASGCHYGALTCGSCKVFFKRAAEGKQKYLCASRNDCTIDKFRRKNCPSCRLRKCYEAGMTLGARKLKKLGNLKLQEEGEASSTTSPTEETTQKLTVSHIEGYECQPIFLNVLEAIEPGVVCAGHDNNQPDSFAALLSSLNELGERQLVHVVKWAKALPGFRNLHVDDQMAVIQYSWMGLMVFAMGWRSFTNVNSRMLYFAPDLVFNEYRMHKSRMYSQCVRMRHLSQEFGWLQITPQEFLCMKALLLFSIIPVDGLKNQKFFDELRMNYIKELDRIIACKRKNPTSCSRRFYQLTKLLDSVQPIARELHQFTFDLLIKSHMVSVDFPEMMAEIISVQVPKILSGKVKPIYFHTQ

Sequence of Peroxisome proliferator-activated receptor gamma (Homo sapiens) (P37231 whole entry, looked up, the tested form may be a part): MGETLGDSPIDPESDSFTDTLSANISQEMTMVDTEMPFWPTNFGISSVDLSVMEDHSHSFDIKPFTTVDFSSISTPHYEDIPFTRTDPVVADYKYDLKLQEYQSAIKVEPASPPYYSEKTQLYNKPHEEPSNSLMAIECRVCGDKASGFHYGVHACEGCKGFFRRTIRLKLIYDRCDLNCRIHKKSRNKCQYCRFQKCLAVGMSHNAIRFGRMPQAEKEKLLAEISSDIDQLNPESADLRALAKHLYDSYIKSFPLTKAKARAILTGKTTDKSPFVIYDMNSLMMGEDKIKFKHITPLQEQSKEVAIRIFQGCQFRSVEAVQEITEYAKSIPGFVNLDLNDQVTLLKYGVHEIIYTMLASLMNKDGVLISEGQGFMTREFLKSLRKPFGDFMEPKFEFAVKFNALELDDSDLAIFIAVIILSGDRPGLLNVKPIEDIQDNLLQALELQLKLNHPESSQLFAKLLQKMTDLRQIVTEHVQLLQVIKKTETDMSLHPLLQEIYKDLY
Sequence of Retinoic acid receptor RXR-alpha (Homo sapiens) (P19793 whole entry, looked up, the tested form may be a part): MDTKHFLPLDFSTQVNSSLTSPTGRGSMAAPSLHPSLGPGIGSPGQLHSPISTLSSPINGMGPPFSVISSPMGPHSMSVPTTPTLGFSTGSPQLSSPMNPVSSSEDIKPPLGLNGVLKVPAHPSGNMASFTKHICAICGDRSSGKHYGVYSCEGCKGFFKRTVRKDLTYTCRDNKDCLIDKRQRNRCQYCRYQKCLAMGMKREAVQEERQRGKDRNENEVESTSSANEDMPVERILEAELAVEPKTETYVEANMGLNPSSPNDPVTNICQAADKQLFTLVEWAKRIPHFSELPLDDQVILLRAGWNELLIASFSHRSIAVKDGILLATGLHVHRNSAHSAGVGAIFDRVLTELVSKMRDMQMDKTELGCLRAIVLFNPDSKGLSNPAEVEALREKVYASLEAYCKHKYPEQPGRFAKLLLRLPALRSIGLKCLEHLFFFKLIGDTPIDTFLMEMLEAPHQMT
Sequence of Estrogen receptor (Homo sapiens) (P03372 whole entry, looked up): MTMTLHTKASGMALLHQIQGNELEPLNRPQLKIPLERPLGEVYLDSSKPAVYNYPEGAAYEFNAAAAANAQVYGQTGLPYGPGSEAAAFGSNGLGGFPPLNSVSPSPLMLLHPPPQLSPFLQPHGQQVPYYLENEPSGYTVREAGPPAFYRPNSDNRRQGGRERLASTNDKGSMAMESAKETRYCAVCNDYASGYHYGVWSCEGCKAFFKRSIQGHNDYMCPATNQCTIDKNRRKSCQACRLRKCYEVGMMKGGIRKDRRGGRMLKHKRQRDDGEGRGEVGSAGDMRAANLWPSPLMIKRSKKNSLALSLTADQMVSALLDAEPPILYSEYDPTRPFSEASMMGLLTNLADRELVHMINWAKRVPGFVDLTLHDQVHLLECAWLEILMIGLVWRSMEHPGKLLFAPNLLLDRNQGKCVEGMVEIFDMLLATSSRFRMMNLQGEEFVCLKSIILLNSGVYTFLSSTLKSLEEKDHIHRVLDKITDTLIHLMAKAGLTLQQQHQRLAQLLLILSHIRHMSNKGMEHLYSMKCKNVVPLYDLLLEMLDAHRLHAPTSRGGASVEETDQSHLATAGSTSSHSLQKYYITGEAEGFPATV
Sequence of Bile acid receptor (Homo sapiens) (Q96RI1 whole entry, looked up, the tested form may be a part): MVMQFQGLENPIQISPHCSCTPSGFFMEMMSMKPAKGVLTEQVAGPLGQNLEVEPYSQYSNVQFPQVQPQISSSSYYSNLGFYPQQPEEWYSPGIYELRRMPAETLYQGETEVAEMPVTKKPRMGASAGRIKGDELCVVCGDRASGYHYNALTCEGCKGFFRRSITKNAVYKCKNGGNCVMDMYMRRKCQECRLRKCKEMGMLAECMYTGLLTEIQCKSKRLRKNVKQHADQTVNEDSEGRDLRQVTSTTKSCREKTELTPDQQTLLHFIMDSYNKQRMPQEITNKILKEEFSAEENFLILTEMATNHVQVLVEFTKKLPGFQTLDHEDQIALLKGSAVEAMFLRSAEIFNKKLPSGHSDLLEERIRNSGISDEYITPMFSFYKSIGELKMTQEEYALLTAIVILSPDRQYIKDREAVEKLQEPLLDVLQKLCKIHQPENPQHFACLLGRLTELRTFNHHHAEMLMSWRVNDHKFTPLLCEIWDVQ
Sequence of Estrogen receptor beta (Homo sapiens) (Q92731 whole entry, looked up, the tested form may be a part): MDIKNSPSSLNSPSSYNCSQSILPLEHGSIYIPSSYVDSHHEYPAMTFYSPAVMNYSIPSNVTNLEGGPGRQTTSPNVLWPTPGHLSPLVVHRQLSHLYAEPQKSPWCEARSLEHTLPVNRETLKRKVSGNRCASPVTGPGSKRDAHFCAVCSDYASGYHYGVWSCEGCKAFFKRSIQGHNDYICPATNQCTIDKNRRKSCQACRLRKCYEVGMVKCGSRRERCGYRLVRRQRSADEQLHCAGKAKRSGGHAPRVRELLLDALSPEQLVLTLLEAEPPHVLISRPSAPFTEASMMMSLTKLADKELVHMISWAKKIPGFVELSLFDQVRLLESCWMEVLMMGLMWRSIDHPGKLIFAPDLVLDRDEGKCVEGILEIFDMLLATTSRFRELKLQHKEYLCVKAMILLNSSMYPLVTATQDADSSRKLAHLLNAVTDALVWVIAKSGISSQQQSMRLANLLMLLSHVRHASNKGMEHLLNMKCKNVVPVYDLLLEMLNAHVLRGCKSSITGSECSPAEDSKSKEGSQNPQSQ

For the molecule `c1ccc2cc3ccccc3cc2c1`, the outcome in [1], in assay [2], in assay [3], in assay [4], in assay [5] and in assay [7] was inactive. Also, the outcome in [8] was inactive. Moreover, the AC50 in assay [6] was 72.7 µM (active).
For `O=C(O)[C@H](O)[C@@H](O)C(=O)O`, the call in assay [1], in [2], in [3], in [4], in [5] and in [9] was inactive. For the same molecule, the call in assay [6], in [7] and in assay [8] was inactive.
Regarding `CCOc1ccc2[nH]cc(C(=O)NCc3ccccc3)c(=O)c2n1`, the molecule was called inactive in assay [1], in assay [2], in assay [3], in [4], in assay [5] and in assay [6]. Moreover, the molecule was called inactive in assay [7] and in assay [8].
As to `CCN(CC)C(=S)SSC(=S)N(CC)CC`, the result in assay [10], in assay [1], in assay [4], in assay [5], in [7] and in [8] was inactive. In addition, the AC50 is 92.5 µM (active) in assay [2] and 77.7 µM (active) in [3].
`CCc1cccc(CC)c1N`: the outcome in assay [10], in assay [1], in assay [2], in [3] and in assay [6] was inactive.
Turning to `NC(=O)NN=Cc1ccc([N+](=O)[O-])o1`, the molecule was called inactive in assay [1], in assay [2], in assay [3], in assay [9], in assay [6] and in [7]. Besides, in [8], the molecule was classed as inactive.
Take `Cc1nccn1-c1ccc(Sc2cccc(C3(C(N)=O)CCOCC3)c2)cc1`: the AC50 in assay [1] was 31.9 µM (active); in assay [2], 17.4 µM (active); in assay [4] it was 4.07 µM (active); in [5] it was 9.64 µM (active); in [6], 50 µM (active). Further, the molecule was called inactive in [3], in assay [6], in assay [7] and in assay [8].
On to `CCCCCCCC/C=C\CCCCCCCC(=O)OC[C@@H](O)[C@H]1OC[C@H](O)[C@H]1O`, for which the result in assay [1], in assay [2], in assay [3], in assay [9], in [6] and in assay [7] was inactive. Moreover, the result in assay [8] was inactive.
Turning to `COc1cc(C(C)C)c2c(c1)S(=O)(=O)N(COc1cc(=O)n3cccc(OCCN4CCCCC4)c3n1)C2=O`, the result in assay [10], in [3], in assay [4], in assay [6], in assay [7] and in assay [8] was inactive. In addition, the half-maximal activity concentration (AC50) in assay [2] is 23.2 µM (active); in assay [5], 19.3 µM (active); in assay [6], 2.9 µM (active).
As to `OC[C@H]1O[C@@](CO)(O[C@H]2O[C@H](CO)[C@@H](O)[C@H](O)[C@H]2O)[C@@H](O)[C@@H]1O`, the molecule was called inactive in [1], in assay [2], in assay [3], in assay [5], in assay [6] and in [7]. Besides, the call in [8] was inactive.
With `CCCOc1ccc(S(=O)(=O)N2CCN(CC)CC2)cc1-c1nc2c(CC)n(Cc3ccccn3)nc2c(=O)[nH]1`, the result in assay [1], in assay [2], in assay [3], in assay [4], in assay [5] and in assay [7] was inactive. Also, the outcome in [8] was inactive.
Take `Cc1nc(-c2ccccn2)ncc1C(=O)Nn1cc(C)c2cc(F)ccc21`: the result in [10], in [1], in [2], in assay [3], in assay [5] and in [6] was inactive. Besides, the molecule was called inactive in [7] and in assay [8].
Regarding `CCCCOC(=O)c1ccccc1`, the molecule was called inactive in assay [10], in assay [2], in assay [3], in [9], in assay [6] and in assay [7]. Further, in [8], the call was inactive.
With `NC(=O)N(O)[C@@H]1COc2cc(OCc3ccccc3)ccc21`, the result in [1], in assay [2], in assay [3], in [4], in assay [5] and in [6] was inactive. Besides, the molecule was called inactive in assay [7] and in assay [8].
Turning to `NC(N)=O`, the outcome in [1], in assay [2], in assay [3], in assay [9], in [6] and in assay [7] was inactive. Besides, in assay [8], the molecule was classed as inactive.
As for `CCCCC(CC)C(=O)OCCOCCOCCOC(=O)C(CC)CCCC` (stereo not given), the molecule was classed as inactive in assay [10], in [1], in assay [2], in [3], in assay [9] and in assay [6]. Further, the molecule was called inactive in [7] and in [8].
In the case of `c1ccc2c(c1)-c1cccc3c1c-2cc1ccccc13`, the molecule was classed as inactive in [1], in [2], in assay [9], in assay [6], in [7] and in assay [8]. The AC50 in assay [3] was 77.5 µM (active); in assay [6] it was 11.2 µM (active).
For `CCCCCCCCCCCCCCCCOS(=O)(=O)O`, the outcome in assay [10], in assay [1], in [2], in assay [3], in [4] and in [9] was inactive. Also, the molecule was classed as inactive in assay [6], in assay [7] and in assay [8].
For `NNC(=O)c1ccncc1`, the molecule was classed as inactive in assay [1], in [2], in [3], in assay [9], in [6] and in assay [7]. In addition, the result in assay [8] was inactive.
With `Cc1ncc([C@@H](CCCCCCc2ccc3c(n2)NCCC3)CC(=O)O)cn1`, the call in assay [1], in [2], in assay [3], in assay [5], in assay [6] and in assay [7] was inactive. Besides, the call in assay [8] was inactive. For the same molecule, the AC50 in assay [7] is 12.4 µM (active).
Take `CCCCCCCCCCCCCCO`: the result in assay [1], in assay [2], in assay [3], in assay [9], in [6] and in assay [7] was inactive. Besides, the molecule was called inactive in assay [8]. Further, in assay [6], the concentration at half-maximal activity (AC50) was 74.3 µM (active).
As to `C[C@@H](Oc1ccc(CNC(=O)c2cccnc2Oc2ccc3c(c2)OCO3)c(F)c1)C(=O)O`, the call in assay [1], in assay [2], in [3], in assay [4], in assay [6] and in assay [7] was inactive. Further, in assay [8], the call was inactive.
For the molecule `O=C(O)c1cccc(C[C@@H]2COc3ccc(OCc4nc5cc(F)ccc5s4)cc3[C@@H]2O)c1`, the call in [1], in assay [2], in [3], in assay [9] and in assay [6] was inactive.
As to `CCCCCCCCCC`, the molecule was called inactive in assay [1], in assay [2], in assay [3], in assay [4], in assay [5] and in [6]. The result in [7] and in [8] was inactive.
With `OCCOCCOCCO`, the call in assay [10], in assay [1], in [2], in assay [3], in assay [9] and in assay [6] was inactive. The result in [7] and in assay [8] was inactive.
Regarding `CC(C)CCCCCCOC(=O)C1CCCCC1C(=O)OCCCCCCC(C)C` (stereo not given), the call in assay [1], in assay [2], in [3], in assay [4], in assay [9] and in assay [6] was inactive. The molecule was called inactive in assay [7] and in assay [8].
Take `Cc1cccc(O)c1C`: the result in assay [1], in assay [2], in assay [3], in assay [4], in assay [5] and in assay [7] was inactive. In addition, the molecule was classed as inactive in assay [8].
As for `COCc1nnc(-c2ccc[n+]([O-])c2)n1-c1c(Cl)c(Cl)cc2[nH]c(=O)c(=O)[nH]c12`, the molecule was classed as inactive in assay [1], in [2], in [3], in assay [4], in [6] and in [7]. Also, the result in assay [8] was inactive.
Consider `O=C(O)c1ccc2c(c1)nc(C(=O)NC1CCN(C3CC3)CC1)n2Cc1cc(-c2ccc(Cl)s2)on1`, for which the molecule was classed as inactive in assay [1], in assay [2], in assay [3], in assay [4], in assay [5] and in [6]. Moreover, the call in [7] and in assay [8] was inactive.
As to `CCn1nc(C)c2c1C(=O)NCC(c1ccc(O)cc1)=N2`, the outcome in assay [1], in [2], in [3], in assay [9], in [6] and in assay [7] was inactive. In addition, the molecule was classed as inactive in [8]. For the same molecule, in assay [6], the AC50 was 21.4 µM (active).
Consider `CC(C)CC(C)O` (stereo not given), for which the molecule was classed as inactive in assay [1], in assay [2], in assay [3], in assay [4], in assay [6] and in [7]. The molecule was classed as inactive in [8].
